In ChEMBL document CHEMBL1157539, “Thousands of chemical starting points for antimalarial lead identification” (Nature, 2010):

Assays:
Format in all cases: functional
Plasmodium falciparum [1] = test: GSK_TCMDC: Inhibition of Plasmodium falciparum 3D7 in whole red blood cells, using parasite LDH activity as an index of growth. Test compounds present at 2uM
Plasmodium falciparum [2] = test: GSK_TCMDC: Inhibition of Plasmodium falciparum Dd2 in whole red blood cells, using parasite LDH activity as an index of growth. Test compounds present at 2uM
HepG2 = test: GSK_TCMDC: Percent inhibition of human HepG2 cell line. Test compounds present at 10uM.

| SMILES | Inhibition (Plasmodium falciparum [1]) | Inhibition (Plasmodium falciparum [2]) | Inhibition (HepG2) |
| --- | --- | --- | --- |
| CC(C)CNC(=O)c1cncc(-c2cccc(CNC3Cc4ccccc4C3)c2)c1.O=C(O)C(F)(F)F | 100% | 19% | 4% |
| N#Cc1ccc(CN2CCCN(Cc3cccc(NC(=O)c4ccc(Cl)c(Cl)c4)c3)CC2)cc1.O=C(O)C(F)(F)F | 95% | 10% | 19% |
| CCCCNCC(O)COc1ccccc1-c1ccc(N/N=C/c2cccc3ccccc23)nn1 (stereo not given) | 99% | 8% | 38% |
| O=C(Nc1cccc(CN2CCCN(Cc3ncc[nH]3)CC2)c1)c1ccc2ccccc2c1.O=C(O)C(F)(F)F | 100% | 2% | 13% |
| COCCN1CCN(Cc2ccc(-c3ccc(-c4nc5cccc(C)c5[nH]4)s3)cc2)CC1.O=C(O)C(F)(F)F | 95% | 52% | 32% |
| COc1ccc(N2CCN(CCc3ccc(NC(=O)c4ccc([N+](=O)[O-])cc4)cc3)CC2)c(OC)c1 | 83% | 0% | 45% |
| Cc1nc(C)c(-c2ccc(Oc3ccc(Cl)cc3Cl)cc2)c(O)c1Br | 98% | 94% | 3% |
| COc1ccc2nc(N3CCN(C(=O)OC(C)(C)C)CC3)nc(NCCCc3ccccc3)c2c1 | 100% | 95% | 9% |
| CCCc1cc(OC)c(C[C@@H]2c3cc(O)c(Cl)cc3CCN2C)cc1OC.Cl | 98% | 98% | 3% |
| COc1ccc2nccc([C@@H](O)CN3CCC(NC(=O)c4ccc(Cl)c(Cl)c4)CC3)c2c1 | 96% | 57% | 21% |
| O=C(Nc1ccc(F)cc1)N1CCCN(c2ccnc3cc(Cl)ccc23)CC1.O=C(O)C(F)(F)F | 97% | 16% | 7% |
| Br.CCC(C)Oc1ccc(CCCON2C(N)=NC(N)=NC2(C)C)cc1 (stereo not given) | 92% | 95% | 65% |
| Cc1cc(C)cc(OCC(O)CN(Cc2cc(Cl)cc(Cl)c2)C(=O)Nc2ccc(Cl)cc2)c1 (stereo not given) | 97% | 43% | 0% |
| CC(C)Cc1c(O)nc(SCCN2CCOCC2)[nH]c1=O.Cl | 88% | 0% | 19% |
| CCOc1ccc2c(=NN=Cc3cc(OC)c(OC)cc3OC)cc(C)[nH]c2c1 | 100% | 97% | 24% |
| CCN(CC)C(=O)C1CCCN(C(=O)Nc2cc(C(F)(F)F)cc(C(F)(F)F)c2)C1 (stereo not given) | 86% | 98% | 0% |
| CCCCN(Cc1cnccc1-c1ccc(Br)cc1)c1ccc(C(O)(C(F)(F)F)C(F)(F)F)cc1.O=C(O)C(F)(F)F | 87% | 45% | 10% |
| C#CCCC(=O)Nc1cccc(-c2cccc(-c3nc4cccc(C)c4[nH]3)c2)c1 | 97% | 29% | 30% |
| C[C@H](NC(=O)c1c(OC2CN(C(c3ccccc3)c3ccccc3)C2)c(-c2ccccc2)nc2ccccc12)C1CCCCC1 | 92% | 74% | 0% |
| COc1ccc(NC(=O)c2ccc(Br)c(C)c2)cc1N1CCN(CCCCc2ccccc2)CC1.O=C(O)C(=O)O | 88% | 17% | 29% |

| SMILES | Inhibition (Plasmodium falciparum [1]) | Inhibition (Plasmodium falciparum [2]) | Inhibition (HepG2) |
| --- | --- | --- | --- |
| Cc1cccc(CN2CCCN(Cc3ccc(C(=O)Nc4ccc(Cl)cc4)cc3)CC2)c1.O=C(O)C(F)(F)F | 92% | 17% | 54% |
| COC(=O)c1cc(OC2CCOC2=O)cc2c1OC(C)(C)O2 (stereo not given) | 97% | 0% | 6% |
| CCc1cc2c(=O)c(-c3nc(C)cs3)c([C@H](N)Cc3ccc(O)cc3)oc2cc1O.O=C(O)C(F)(F)F | 100% | 19% | 11% |
| N#Cc1cncc(-c2nc3c(N4CCC(N5CCCC5)CC4)cccc3n2CCNCc2ccccc2)c1.O=C(O)C(F)(F)F | 100% | 58% | 3% |
| Cc1ccccc1CCNC(=O)c1ccc(N2CCN(c3ccncc3)CC2)nc1.O=C(O)C(F)(F)F | 95% | 20% | 10% |
| Clc1ccc(Cn2nc(Br)nc2Br)c(Cl)c1 | 96% | 96% | 4% |
| O=C(Nc1ccccc1)Nc1cccc(-c2nn3c(OCCN4CCCC4)cccc3c2-c2ccncc2)c1 | 100% | 98% | 30% |
| O=C(NCCCCN1CCC2c3cccc(O)c3CCC21)c1ccc(-c2ccccc2)cc1 (stereo not given) | 81% | 50% | 23% |
| Cc1cccc2nc(-c3ccc(-c4ccc(CN5CCN(c6ccncc6)CC5)cc4)s3)[nH]c12.O=C(O)C(F)(F)F | 100% | 98% | 85% |
| CC(C)C(C)(C#N)NC(=O)CSc1nc2ccc([N+](=O)[O-])cc2s1 (stereo not given) | 95% | 81% | 0% |
| Cl.N=C(N)Nc1nc(-c2ccc(NC(=N)N3CCC[C@H]3CN3CCCC3)cc2)cs1 | 82% | 66% | 6% |
| Cc1ccccc1C1CCN(c2ccc(C(=O)NC3CC3)cn2)CC1.O=C(O)C(F)(F)F | 95% | 95% | 17% |
| CC(C)C[C@H](Nc1ccnc(NCC2CCCCC2)n1)C(=O)NCCc1ccccc1.O=C(O)C(F)(F)F | 88% | 66% | 10% |
| Cc1cccc2nc(-c3ccc(-c4ccc(CN5CCCC(O)C5)cc4)s3)[nH]c12.O=C(O)C(F)(F)F (stereo not given) | 100% | 29% | 38% |
| CC(=O)Nc1ncc(C(=O)Nc2cccc(-c3cccc(-c4nc5ccccc5[nH]4)c3)c2)s1 | 92% | 38% | 16% |
| CCOC(=O)c1ccc(NC(=O)Nc2cccc(-c3ccc(-c4nc5ccccc5[nH]4)cc3)c2)cc1 | 100% | 86% | 54% |
| Cc1cc(NCCCCCCCCNc2cc(C)nc3ccccc23)c2ccccc2n1.Cl | 100% | 0% | 59% |
| CN/C(=C\[N+](=O)[O-])NCCSCc1cc(C)c(CN(C)C)s1 | 98% | 96% | 48% |
| COc1ccc2nc(-c3ccc(C(=O)NCCCN4CCN(c5cc(Cl)ccc5OC)CC4)cc3OC)[nH]c2c1 | 100% | 24% | 0% |
| COc1cc2nc(N3CCC(CNC(=O)c4cccc5cccnc45)CC3)nc(N)c2cc1OC | 99% | 33% | 34% |

| SMILES | Inhibition (Plasmodium falciparum [1]) | Inhibition (Plasmodium falciparum [2]) | Inhibition (HepG2) |
| --- | --- | --- | --- |
| Cl.O=S(=O)(c1ccc(OCc2ccc(Cl)cc2)cc1)c1cc2c(c(-c3ccc(F)cc3)c1)CCN(CC1CC1)CC2 | 84% | 14% | 0% |
| CCc1ccc(C2CCN(CCCCNC(=O)c3ccc(NC(=O)c4ccc(Cl)cc4)cc3)CC2)c(OC(C)=O)c1 | 91% | 100% | 48% |
| COc1cc2nc(NCC3CCCO3)n3nc(-c4ccccc4)nc3c2cc1OC (stereo not given) | 92% | 97% | 0% |
| Fc1ccc2[nH]c(-c3cccc(-c4ccc(CN5CCC(CCN6CCCCC6)CC5)cc4)c3)nc2c1.O=C(O)C(F)(F)F | 100% | 100% | 91% |
| Cc1cccc2nc(-c3ccc(-c4cccc(NC(=O)c5cccc(C(N)=O)c5)c4)cc3)[nH]c12 | 84% | 87% | 14% |
| O=C(NCCN1CCCCC1)c1cc2cc(-c3ccccc3)ccc2n1S(=O)(=O)c1ccccc1 | 90% | 0% | 15% |
| CCOC(=O)N1CCC(NC(=O)c2ccc(C(C)(C)C)cc2OC)CC1 | 88% | 0% | 0% |
| COC(=O)C1=C(C)NC2=C(C(=O)CC(c3ccc(OC)c(OC)c3)C2)C1c1cccc(O)c1 (stereo not given) | 99% | 69% | 2% |
| Clc1ccc(-c2cnc3ccc(NCCc4cccnc4)nn23)cc1 | 97% | 32% | 34% |
| CCOC(=O)c1ccc(NC(=O)Nc2ccc(-c3ccc(-c4nc5cccc(C)c5[nH]4)s3)cc2)cc1 | 100% | 100% | 60% |
| Clc1ccccc1CCNCC1CCN(CC2CCCCC2)CC1.O=C(O)C(F)(F)F | 97% | 38% | 45% |
| O=C(Nc1ccc(CCN2CCC(c3nc(COCC(F)(F)F)c(-c4ccccc4)o3)CC2)cc1)c1ccc(F)cc1 | 86% | 3% | 9% |
| CC(C)CNCc1ccc(-c2cccc(CNC3CCN(Cc4ccccc4)CC3)c2)cc1.O=C(O)C(F)(F)F | 100% | 100% | 34% |
| CC(C)Oc1ccccc1-c1csc(C(=O)NCC2CCN(Cc3ccc(C(C)(C)C)cc3)C2)c1.O=C(O)C(F)(F)F (stereo not given) | 90% | 45% | 59% |
| CN1CCC(NCc2cccc(-c3ccc(S(=O)(=O)NCCN4CCCC4)c(F)c3)c2)CC1.O=C(O)C(F)(F)F | 91% | 0% | 14% |
| Cc1cc(=O)[nH]c(-n2nc(C)cc2NC(=O)C(c2ccccc2)c2ccccc2)n1 | 96% | 77% | 31% |
| COc1cc(O)c2c(=O)c(OC)c(-c3cccc(Cl)c3OC3O[C@H](CO)[C@@H](O)[C@H](O)[C@H]3O)oc2c1OC (stereo not given in full) | 100% | 6% | 16% |
| O=C(Nc1cccc(CN2CCCN(Cc3ccc(O)cc3)CC2)c1)c1ccc(-c2ccccc2)cc1.O=C(O)C(F)(F)F | 100% | 93% | 33% |
| Cl.N=C(NCCc1ccc(Cl)cc1)c1ccc(Cl)c(Cl)c1 | 100% | 42% | 43% |
| OC[C@H]1CCCN1CC#Cc1cc2c(Nc3ccc(OCc4cccc(F)c4)c(Cl)c3)ncnc2s1 | 89% | 6% | 13% |
